# NPC1 promoter act: qHTS Assay for NPC1 Promoter Activators; hit rate 2.4% among 320,000; Huh7 NPC1 promoter luciferase reporter, 24 h; Potency, µM (series often up to 9.22 µM), without a hit: at the highest dose activation, actives largely listed as activators; note: % of control where 0% means no effect; nearly all actives have a fitted effect of over 60% in size
#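 Luciferase expression driven by the NPC1 promoter was measured in stably transfected Huh7 cells after a 24 h compound incubation, using a luciferase reagent and a luminescence read.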
# FLuc counter: qHTS profiling assay for firefly luciferase inhibitor/activator using purifed enzyme and Km concentrations of substrates (counterscreen for miR-21 project); AID 588342, 2011; Luciferin 4-monooxygenase (Photinus pyralis), P08659; hit rate 6.9% among 360,000; purified FLuc, Km substrates, luminescence inhibition; Potency, µM (doses to about 57.5 µM), for inactives: at the highest dose activity change, negative = inhibition, usual class: inhibitors;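 note: plate controls were vehicle for no effect and reference inhibitor for full effect; nearly all actives have a fitted effect of over 55% in size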
# Target sequence (P08659 whole entry, looked up): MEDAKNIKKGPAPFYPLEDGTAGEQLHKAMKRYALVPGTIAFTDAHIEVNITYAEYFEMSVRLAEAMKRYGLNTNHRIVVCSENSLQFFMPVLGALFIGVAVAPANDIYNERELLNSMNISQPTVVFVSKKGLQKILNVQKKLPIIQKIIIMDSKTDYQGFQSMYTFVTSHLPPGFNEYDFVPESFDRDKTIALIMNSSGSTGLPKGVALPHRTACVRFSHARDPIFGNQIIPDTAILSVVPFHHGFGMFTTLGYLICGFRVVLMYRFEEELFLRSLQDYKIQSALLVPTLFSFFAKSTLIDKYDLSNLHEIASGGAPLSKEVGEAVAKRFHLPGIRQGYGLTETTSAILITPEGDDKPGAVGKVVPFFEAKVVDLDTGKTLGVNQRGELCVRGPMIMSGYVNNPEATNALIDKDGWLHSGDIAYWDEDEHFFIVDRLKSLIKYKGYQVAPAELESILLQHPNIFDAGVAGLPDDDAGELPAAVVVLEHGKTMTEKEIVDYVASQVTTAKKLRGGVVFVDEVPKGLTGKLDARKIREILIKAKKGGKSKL
#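 Purified P. pyralis luciferase (10nM final) with 10uM D-luciferin and 10uM ATP (Km levels) in 50mM Tris acetate pH 7.5, 10mM Mg acetate, 0.01% Tween-20, 0.05% BSA; qHTS 6-point titration, ~60 µM downward; luminescence read.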
# SMN2 splice up: qHTS Assay for Enhancers of SMN2 Splice Variant Expression; HEK293 SMN2-luciferase splicing reporter, luminescence, 30-36 h; Potency, µM (highest dose often 46.1 µM), inactives show top-dose activity change, positive = activation, usual class: activators; hit rate 2.8% among 210,000; AID 1458, 2008; note: % of control where 0% means no effect; nearly all actives have a fitted effect of over 55% in size
#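 HEK293 cells carry an SMN2 […]–luciferase reporter in which exon 7 inclusion puts luciferase in frame. Cells were plated 10-12 h before compound addition, then incubated 30-36 h at 37C. ONE-Glo luminescence was read; sodium butyrate at 4.5 mM final served as control.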
# ELG1 genotoxic: qHTS screen for small molecules that induce genotoxicity in human embryonic kidney (HEK293T) cells expressing luciferase-tagged ELG1. hit rate 1.3% among 330,000. Potency, µM (top dose mostly 46 µM), for inactives: at the highest dose activity change, positive = activation, hits mostly activators. HEK293T ELG1-luciferase reporter, luminescence, 16 h; note: % of control where 0% means no effect; nearly all actives have a fitted effect of over 60% in size
#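 Step 1: seed 2,000 HEK293T ELG1-luciferase cells per well. Step 2: add compound or DMSO, incubate 16 hr at 37 °C. Step 3: ONE-Glo, 30 min at room temperature, read luminescence.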
# Luc counter: Counterscreen for Luciferase (Kinase-Glo TM) Inhibition; Luciferin 4-monooxygenase (Photuris pensylvanica), Q27757; Kinase-Glo luciferase, ATP luminescence, 8 min; Potency, µM (top dose mostly 38.3 µM), for inactives: at the top dose activity change, negative = inhibition, actives largely listed as inhibitors; hit rate 0.28% among 200,000; note: % is set by controls: 0 for no effect and ±100 for the full control effect; nearly all actives have a fitted effect of over 60% in size
#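 Substrate mix (final 50 mM imidazole pH 7.2, 50 mM KCl, 7 mM MgCl2, 10 uM ATP, 0.01% Tween 20, 0.05% BSA) plus pin-tool compound, then Kinase-Glo detection mix; 8 min ambient, luminescence read.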
# Rab9 prom act: qHTS Assay for Rab9 Promoter Activators; Huh7 Rab9 promoter-luciferase reporter, luminescence, 24 h; AID 485297, 2010; hit rate 2.8% among 320,000; Potency, µM (doses to about 9.22 µM), for inactives: top-dose activation, negative = inhibition, actives largely listed as activators; note: % of control where 0% means no effect; nearly all actives have a fitted effect of over 60% in size
#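 Stable Rab9-luc Huh7, 1500 cells/well, 2 h settle; cmpd in DMSO, 24 h, 37 °C/5% CO2; luciferase reagent 10 min RT; luminescence.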
# The depositor's hits bear a star; ? = inconclusive; . = no result given; [ ] = another dose, or the depositor's remark. In the library only some 7.5% were active in any assay of this set; here they are far more common. Calls come from the whole dose curve; as a rule, active = well fitted curve in the direction sought with a large enough effect; inconclusive = small, poorly fitted or top-dose-only effect, or another doubt; inactive = no such curve, though single readings can be large; an effect the other way counts as inactive or inconclusive. Potency is the fitted concentration of half-maximal effect.
SMILES,NPC1 promoter act,FLuc counter,SMN2 splice up,ELG1 genotoxic,Luc counter,Rab9 prom act
Cc1ccc(-c2nc3ccc(Cl)cn3c2Nc2ccc3c(c2)OCCO3)s1,.,?,5.01µM*,.,.,.
COc1cccc2oc(-c3ccccc3)cc(=O)c12,.,.,.,.,15.8µM*,.
O=c1cc(COc2ccc(Cl)c(Cl)c2)nc2sccn12,?,-3.7%,.,12.6%,.,3.16µM*
COc1cc(C(=O)Nc2ccc3nc4n(c(=O)c3c2)CCCCC4)cc(OC)c1OC,-2.3%,13.5µM*,29.8%,-5.2%,.,2.0%
Cc1ccccc1NC(=O)NNC(=O)COc1ccc2ccccc2c1,18.6%,-2.0%,.,0.8%,.,32.0%
COc1ccc(NC(=O)C2CCN(S(=O)(=O)c3cn(C)nc3C)CC2)cc1,3.5%,-1.5%,.,1.0%,.,0.4%
COc1ccc(Nc2cc(C(=O)NCCCN3CCOCC3)c3ccccc3n2)cc1OC,4.1%,16.9µM*,3.0%,-3.2%,-5.9%,0.5%
O=C(NCCCN1CCOCC1)/C(=C/c1cccs1)NC(=O)c1ccccc1,-0.3%,-0.2%,.,0.0%,.,-0.6%
CC(C)(C)c1ccc(C(=O)Nc2cccc([N+](=O)[O-])c2)cc1,2.51µM*,1.69µM*,11.2µM*,?,-1.5%,2.24µM*
Cc1cc(C)c(C)c(OCC(O)CN2CCN(c3ccccn3)CC2)c1 (stereo unspecified),-0.3%,4.6%,.,-3.5%,.,1.5%
O=C(CSc1cccc[n+]1[O-])Nc1cc2c(cc1Cl)C(=O)c1ccccc1C2=O,?,10.7µM*,11.2µM*,15.8%,10.0%,?
Cc1nc2c(-c3ccc(F)cc3)cnn2c(N)c1-c1ccccc1,-4.1%,0.239µM*,.,0.58µM*,.,2.9%
CCc1ccc(-c2cc(C(=O)NN3CCOCC3)c3ccccc3n2)cc1,9.9%,4.78µM*,1.0%,3.3%,-4.2%,2.6%
COc1cccc(C(=O)NCC(=O)OCc2ccc(F)cc2Cl)c1,0.4%,16.9µM*,-2.3%,0.9%,-2.2%,-6.8%
O=C(CCN1C(=O)/C(=C/c2cccs2)SC1=S)Nc1ccc(O)cc1,0.5%,3.4%,.,5.3%,.,-1.0%
COc1ccccc1[C@@]1(C)ON(c2ccccc2C(F)(F)F)C1=O,-11.8%,3.6%,.,-3.2%,.,-4.6%
CC(=O)Nc1ccc(NS(=O)(=O)c2c(C(=O)N3CCC(C)CC3)c(C)n(C)c2C)cc1,.,-4.5%,.,.,.,.
O=C(NCC1COc2ccccc2O1)c1ccc(NC(=O)c2ccco2)cc1 (stereo unspecified),4.1%,1.2%,23.4%,0.1%,3.2%,5.2%
S=c1[nH]c(-c2ccccc2)cn1/N=C/c1ccc(Br)cc1,15.5%,?,.,-8.6%,-1.4%,?
C[C@@H](C(=O)O)c1cccc(C(=O)c2ccccc2)c1,.,.,3.3%[20.6 µM],.,2.3%[17.1 µM],.
CCOc1ncccc1C(=O)OCC(=O)c1ccc(C)c(C)c1,?,10.7µM*,?,8.7%,-1.7%,?
NC(=O)c1ccccc1NC(=O)COc1ccc(Cl)cc1,3.16µM*,16.9µM*,.,?,.,?
N/C(=N\OC(=O)c1ccc(OCC(F)(F)F)nc1)c1ccc(Cl)cc1,1.2%,?,.,7.5%,.,-0.6%
O=c1c2c3c(sc2nc2sc(CN4CCOCC4)cn12)CCCC3,4.47µM*,-5.4%,?,?,-4.2%,?
CC(NC(=O)COC(=O)CNC(=O)c1ccc(-c2ccccc2)cc1)c1ccccc1 (stereo unspecified),6.5%,16.9µM*,.,-2.0%,.,8.9%
SMILES,NPC1 promoter act,FLuc counter,SMN2 splice up,ELG1 genotoxic,Luc counter,Rab9 prom act
CCn1cc(S(=O)(=O)c2cccc(C)c2)c(=O)c2cc(F)c(N3CCCCC3C)cc21 (stereo unspecified),.,1.6%,.,.,.,.
Cc1cc(C(=O)CSc2ccccc2)cc(C)c1O,?,19µM*,.,?,.,-0.1%
N#C/C(=C\c1cccs1)c1nc2ccccc2[nH]1,?,6.75µM*,7.94µM*,?,-9.9%,?
COc1ccc(C(=O)Nc2ccccc2C(=O)NC(Cc2ccc(O)cc2)C(=O)NNC(=O)c2ccccc2Cl)cc1 (stereo unspecified),2.0%,13.5µM*,-10.7%,-1.5%,1.4%,-3.7%
Cn1cccc1C(=O)C(=O)Nc1ccccc1,0.562µM*,5.36µM*,12.6µM*,?,12.6µM*,0.631µM*
COc1ccc(Br)cc1CN1CCSCC1,1.3%,1.5%,.,-2.4%,.,-3.1%
COc1cccc(OC)c1C(=O)Nc1cccc2c1CCCC2,0.2%,-8.5%,.,-6.4%,.,-2.2%
COc1cc(CNC(C)C23CC4CC(CC(C4)C2)C3)cc(OC)c1OC (stereo unspecified),-1.1%,3.2%,.,-9.7%,.,-0.5%
O=C(c1ccc(-c2ccccc2)cc1)C1CCCN(C(=O)c2ccncc2)C1 (stereo unspecified),-2.1%,-1.3%,.,3.6%,-3.7%,-1.6%
Clc1cccc(-c2nc(-c3ccccn3)no2)c1,0.316µM*,0.338µM*,0.708µM*,?,?,0.1µM*
COc1cccc(-c2nnc(-c3ccccc3[N+](=O)[O-])o2)c1,?,9.53µM*,.,?,.,3.98µM*
CS(=O)(=O)c1ccc2nc(NC(=O)CC3CCCC3)sc2c1,13.1%,?,1.7%,0.4%,-8.5%,20.9%
O=C(O)COc1ccccc1/C=N/NC(=O)COc1ccc(-c2ccccc2)cc1,-2.7%,4.78µM*,.,-2.9%,.,-5.1%
O=C(O)C1SCCN1S(=O)(=O)c1ccc(N=NN2CCOCC2)cc1 (stereo unspecified),-1.6%,0.8%,.,0.3%,-0.1%,-7.8%
CCc1ccc2oc(C(=O)Nc3cccnc3)c(C)c2c1,?,2.13µM*,.,4.11µM*,.,3.98µM*
C(=N\N1CCOCC1)/c1nc(-c2ccccc2)n2ccccc12,1.5%,-3.8%,3.9%,2.7%,-0.6%,9.2%
Cc1ccc(CSc2ccc(-c3cccs3)nn2)cc1,4.47µM*,2.13µM*,14.1µM*,23.1µM*,-9.9%,2.82µM*
COc1cc([N+](=O)[O-])ccc1NC(=S)NNC(=O)CCC(=O)Nc1ccccc1Cl,?,?,.,9.2µM*,.,?
Cc1cc(=O)[nH]c(SCn2nnc3ccccc3c2=O)n1,-0.9%,1.1%,11.6%,2.7%,13.0%,-10.9%
CC(C)(O)C#Cc1ccc(C(=O)N2CCN(c3ccc(Cl)cc3)CC2)cc1,-0.2%,?,-45.1%,10.6%,11.6%,0.3%
COc1cc2[nH]c(=O)n3nc(-c4ccccc4)nc3c2cc1OC,-8.2%,-12.6%,-0.8%,-5.0%,-0.8%,-1.8%
CCc1c(C)sc(NC(=O)c2cc(-c3ccc(O)cc3)on2)c1C#N,-0.2%,-0.2%,13.7%,0.0%,19.8%,1.6%
CN(CC(=O)c1c(N)n(C)c(=O)n(C)c1=O)c1ccccc1,-4.4%,2.1%,9.5%,0.7%,1.7%,1.3%

# Compound activity as filed in PubChem.
